# Experimental data as given in the supplement of paper PMC7156485.
# ± gives the standard deviation of the averaged measurements.
# Tests used:
# Settings in all cases: concentration: 10 µM; 24 h
# [1] = system: HCC1569; experiment: cell number relative to DMSO (% of DMSO); higher = more cells (less growth inhibition / toxicity)
# Method in brief: (§1)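 H1.0 nuclear intensity or cell number is stated as percent of the plate control, based on the median of replicates, and HCC1569 values were smoothed for positional effects. These came from HCC1569 and TDF cells treated with compounds at 10 µM for 24 h at 37 °C in triplicate, then fixed in 3.7% formaldehyde and stained with a rabbit anti-H1.0 antibody, an AlexaFluor 647 secondary and DAPI.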
# [2] = system: TDF; experiment: as above
# Method in brief: as §1
# [3] = system: TDF; experiment: H1.0 immunofluorescence intensity relative to DMSO (% of DMSO); higher = stronger H1.0 induction, active = 120 or more
# Method in brief: as §1
# [4] = system: HCC1569; experiment: H1.0 immunofluorescence intensity relative to DMSO (% of DMSO); higher = stronger H1.0 induction, active = 140 or more
# Method in brief: as §1
# 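For H1.0 immunofluorescence intensity relative to DMSO in this document: TDF is a line of transformed human dermal fibroblasts of mesenchymal origin.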
# 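For cell number relative to DMSO in this document: TDF denotes transformed human dermal fibroblasts of mesenchymal origin.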
Structure (SMILES),cell number [1],cell number [2],H1.0 immunofluorescence intensity [3],H1.0 immunofluorescence intensity [4]
CCCC[N+]1(C)C2CC(OC(=O)C(CO)c3ccccc3)CC1C1OC12 (centres undefined) [Scopolamine N-butyl],103,111,91.4 (inactive),100 (inactive)
CNCCc1c[nH]c2ccc(O)cc12.O=C(O)C(=O)O [N-omega-Methyl-5-hydroxytryptamine oxalate salt],101,103,91 (inactive),96.1 (inactive)
CC(NC(C)(C)C)C(=O)c1cccc(Cl)c1 (centres undefined) [Amfebutamone],96.8,108,97.2 (inactive),116 (inactive)
Cl.Cl.c1ccc(CCCN2CCN(CCOC(c3ccccc3)c3ccccc3)CC2)cc1,98.6,91.5,103 (inactive),102 (inactive)
NC(Cc1cc(O)c(O)cc1O)C(=O)O (racemic) [6-Hydroxy-DL-DOPA],98.2,96.2,97 (inactive),93.8 (inactive)
CC(C)=CCCC1=CC(=O)c2c(O)ccc(O)c2C1=O [Deoxyshikonin],32,34.6,119 (inactive),171 (active)
CC(C)CC1C(=O)N2CCCC2C2(O)OC(NC(=O)C3C=C4c5cccc6[nH]c(Br)c(c56)CC4N(C)C3)(C(C)C)C(=O)N12.CS(=O)(=O)O (centres undefined) [Bromocriptine mesylate],99.5 ± 2.3,102.8 ± 0.3,94.1 (inactive),102 (inactive)
C=CCN1CCC23c4c5ccc(O)c4OC2C(=NNC(=O)c2ccccc2)CCC3(O)C1C5 (centres undefined) [Naloxone benzoylhydrazone],99.7,118,101 (inactive),93.3 (inactive)
O=C(NCCN1CCC2(CC1)C(=O)NCN2c1cccc(F)c1)c1ccc(F)c(F)c1,92.7,92.3,110 (inactive),107 (inactive)
CC(=O)N1N=C(c2ccc(N)cc2)c2cc3c(cc2C[C@H]1C)OCO3,95.4,103,106 (inactive),95.8 (inactive)
"C[N+]1([O-])C2CC(OC(=O)C(CO)c3ccccc3)CC1C1OC12 (single isomer, unassigned; (-)) [(-)-Scopolamine N-oxide]",96.4,105,99.4 (inactive),102 (inactive)
CN1[C@@H]2CC[C@H]1C[C@@H](OC(=O)[C@H](CO)c1ccccc1)C2 [L-Hyoscyamine],100,117,95 (inactive),96.2 (inactive)
O=C1CCCN1CC#CCN1CCCC1 [Oxotremorine],101,109,88.5 (inactive),102 (inactive)
NC(Cn1oc(=O)[nH]c1=O)C(=O)O (centres undefined) [Quisqualic acid],100,94.9,102 (inactive),92.7 (inactive)
"Br.CCCN1CCc2cc(O)cc3c2C1Cc1ccc(O)c(O)c1-3 (stereo not drawn) [R(-)-2,10,11-Trihydroxy-N-propylnoraporphine hydrobromide]",95.1,110,89.2 (inactive),100 (inactive)
CCCCCCC1C(=O)OC(C)C(NC(=O)c2cccc(NC=O)c2O)C(=O)OC(C)C1OC(=O)CC(C)C (centres undefined) [Antimycin A1],73.6,66.5,113 (inactive),136 (inactive)
CCC1CN2CCc3cc(OC)c(OC)cc3C2CC1CC1NCCc2cc(OC)c(OC)cc21.Cl.Cl (centres undefined),60,27,120 (inactive),100 (inactive)
CC(C)N(CCC(C(N)=O)(c1ccccc1)c1ccccn1)C(C)C.O=P(O)(O)O (centres undefined),99.8,101,103 (inactive),102 (inactive)
Br.COc1c2c(cc3c1OCO3)CCN(C)C2 [Hydrocotarnine HBr],102,107,104 (inactive),92.6 (inactive)
CCC1C(C)=NN=C(c2ccc(OC)c(OC)c2)c2cc(OC)c(OC)cc21 (centres undefined),93.8,103,93.1 (inactive),90.9 (inactive)
CC1C=CC=CCCC=CC=CC=CC=CC(OC2OC(C)C(O)C(N)C2O)CC2OC(O)(CC(O)C(O)CCC(O)CC(O)CC(O)CC(=O)OC(C)C(C)C1O)CC(O)C2C(=O)O (centres undefined) [Nystatin],101,105,103 (inactive),104 (inactive)
COC(C(=O)C(O)C(C)O)C1Cc2cc3cc(OC4CC(OC5CC(O)C(OC)C(C)O5)C(OC(C)=O)C(C)O4)c(C)c(O)c3c(O)c2C(=O)C1OC1CC(OC2CC(OC3CC(C)(O)C(OC(C)=O)C(C)O3)C(O)C(C)O2)C(O)C(C)O1 (centres undefined) [Chromomycin A3],42.1,19.4,175 (active),196 (active)
"CNC(=O)Oc1ccc2c(c1)C1(C)CCN(C)C1N2C (single isomer, unassigned; (-)) [(-)-Physostigmine]",98.8,118,96.7 (inactive),94.3 (inactive)
Cl.O=C(N[C@H]1CN2CCC1CC2)c1c[nH]c2ccsc2c1=O,106,94.7,98.3 (inactive),107 (inactive)
CNCCc1ccc(O)c(O)c1.Cl [N-Methyldopamine hydrochloride],105,92.2,95.3 (inactive),94 (inactive)

Structure (SMILES),cell number [1],cell number [2],H1.0 immunofluorescence intensity [3],H1.0 immunofluorescence intensity [4]
CC(C)NC(C)Cc1ccc(I)cc1.Cl (centres undefined) [Iofetamine hydrochloride],105,113,91.5 (inactive),91.7 (inactive)
CN1C(=O)C23CC4=CC=CC(O)C4N2C(=O)C1(CO)SS3 (centres undefined) [Gliotoxin],0.969,0.3,,
C=CCN1CCC23c4c5ccc(O)c4OC2C(=O)CCC3(O)C1C5.Cl (centres undefined) [Naloxone hydrochloride],104,98.9,97.1 (inactive),90.6 (inactive)
CC1CCC2C(C)C(=O)OC3OC4(C)CCC1C32OO4 (centres undefined) [Artemesinin],102 ± 2.5,97.4 ± 2.2,95.9 (inactive),116 (inactive)
COc1ccc2c(c1)C13CCCCC1C(C2)N(C)CC3 (centres undefined) [Dextromethorphan],103,103,102 (inactive),107 (inactive)
CCCCC(C)C(OC(=O)CC(CC(=O)O)C(=O)O)C(CC(C)CCCCCCC(O)CC(O)C(C)N)OC(=O)CC(CC(=O)O)C(=O)O (centres undefined) [Fumonisin B2],100,102,97.3 (inactive),89.7 (inactive)
"O=[N+]([O-])c1cc(O)c(O)c([N+](=O)[O-])c1 [3,5-Dinitrocatechol]",98.6,107,99.9 (inactive),97.9 (inactive)
CCN(CC)C(=O)NC1C=C2c3cccc4[nH]cc(c34)CC2N(C)C1 (stereo not drawn) [S-(-)-Lisuride],101,105,95.5 (inactive),93.6 (inactive)
CC[NH+](CC)CC.Nc1ncnc2c1ncn2C1OC2COP([O-])(=S)OC2C1O (centres undefined) [Rp-cAMPS triethylamine],103,113,86 (inactive),88.3 (inactive)
C#CCNC(C)Cc1ccccc1.Cl (stereo not drawn) [R-(-)-Desmethyldeprenyl hydrochloride],102,103,97.2 (inactive),90.7 (inactive)
CC1=NN=C(c2ccc(N)cc2)c2cc3c(cc2C1)OCO3.Cl,97.4,95.2,106 (inactive),104 (inactive)
O=c1c2ccccc2[se]n1-c1ccccc1 [Ebselen],102.1 ± 0.14,97.7 ± 1.2,102 (inactive),114 (inactive)
"CCCN(CCC)CCc1c[nH]c2ccc(C(N)=O)cc12.O=C(O)C=CC(=O)O [N,N-Dipropyl-5-carboxamidotryptamine maleate]",99.4,104,97 (inactive),98.9 (inactive)
O=C(O)C(=O)c1cn(Cc2ccccc2)c2ccc(-c3ccc(OC(F)(F)F)cc3)cc12,99.9,106,94 (inactive),99.4 (inactive)
NC(Cn1ccc(=O)[nH]c1=O)C(=O)O (stereo not drawn) [S(-)-Willardiine],104,118,97.7 (inactive),97.6 (inactive)
C=C1CC2C(CCC3(C)C(=O)CCC23)C2(C)C=CC(=O)C=C12 (centres undefined) [Exemestane],101,97.4,98.1 (inactive),102 (inactive)
CN(C)C(=O)Oc1ccc[n+](C)c1.[Br-] [Pyridostigmine bromide],103,107,96.8 (inactive),108 (inactive)
CC12CCC3C(CCC4(O)CC(O)CCC34C=O)C1(O)CCC2C1=CC(=O)OC1 (centres undefined) [Strophantidin],67,56.2,123 (active),115 (inactive)
CC=C(C)C(=O)OC1CCC2(C)C3CCC4C5(O)CC(O)C6(O)C(CN7CC(C)CCC7C6(C)O)C5(O)CC42OC13O (centres undefined) [Cevadine],99.9,99.4,96.4 (inactive),93 (inactive)
CC(C)C1C(=O)OC2CCN3CC=C(COC(=O)C(C)(O)C1(C)O)C23 (centres undefined) [Trichodesmine],99.6,103,93.2 (inactive),89.8 (inactive)
CC(C)(C)NCC(O)c1cc(Cl)c(N)c(Cl)c1 (centres undefined) [Clenbuterol],99.5,103,95.2 (inactive),118 (inactive)
CCNC1=Nc2ccc(Cl)cc2C(C)(c2ccccc2)O1.Cl (centres undefined),92.5,105,97.3 (inactive),141 (active)
CC(N)C(O)c1ccccc1 (centres undefined) [Phenylpropanolamine],102,94,100 (inactive),99.8 (inactive)
CCC1(C2=NCCN2)Cc2ccccc2O1.Cl (centres undefined) [Efaroxan hydrochloride],103,105,93.1 (inactive),94 (inactive)
